Results from PubChem BioAssay.
Active and inactive are the calls of the source. How the calls were made is not given here.

biological target: Pantothenate synthetase (Mycobacterium tuberculosis (strain ATCC 25618 / H37Rv)) (UniProt P9WIL5); assay: Coupled enzyme confirmation of inhibitors against recombinant Mtb PanC (AID 375); conditions: coupled enzyme assay; at 10 µM, active compounds read high;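 further: 0% = full reaction with vehicle and 100% = no enzyme background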
Sequence (P9WIL5 whole entry, looked up): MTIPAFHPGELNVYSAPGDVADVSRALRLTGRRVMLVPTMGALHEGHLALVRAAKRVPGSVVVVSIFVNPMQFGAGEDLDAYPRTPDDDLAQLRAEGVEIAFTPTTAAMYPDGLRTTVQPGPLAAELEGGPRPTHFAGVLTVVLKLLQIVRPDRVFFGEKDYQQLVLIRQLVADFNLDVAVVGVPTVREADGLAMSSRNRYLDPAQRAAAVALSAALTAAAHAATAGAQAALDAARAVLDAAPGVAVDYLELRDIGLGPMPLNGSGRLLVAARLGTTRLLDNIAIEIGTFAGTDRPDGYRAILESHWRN

Row | Compound | inhibition
1 | CN1CC=C2C(C#N)=C(N)C(C#N)(C#N)C(Cc3ccccc3)C2C1 (stereo not given) | 0% (inactive)
2 | CCOC(=O)c1sc(NC(=O)c2noc3c2CCCC3)c(C(=O)OCC)c1C | 0% (inactive)
3 | CCOC(=O)c1cnc(-n2nc(C)cc2C)nc1Nc1ccc(N(C)C)cc1 | 8% (inactive)
4 | CC1CCN(S(=O)(=O)c2ccc(S(=O)(=O)NCC(=O)C(C)(C)C)cc2)CC1 | 2% (inactive)
5 | Cc1ccc(S(=O)(=O)NCCc2ccncc2)cc1 | 2% (inactive)
6 | COC(=O)Cn1c(=NC(=O)CSCC(=O)Nc2cc(C)on2)sc2ccccc21 | 0% (inactive)
7 | Nc1nc(SCc2nc3scc(-c4cccs4)c3c(=O)[nH]2)n[nH]1 | 6% (inactive)
8 | Nc1cc(-c2ccc(Br)cc2)nn1S(=O)(=O)c1ccccc1 | 2% (inactive)
9 | Cc1cc(Nc2ccccc2)n(CCC#N)n1 | 14% (inactive)
10 | COc1ccc(S(=O)(=O)Nc2ccc(F)c(Cl)c2)cc1OC | 0% (inactive)
11 | CCCCN(C)Cc1c(O)ccc2c(-c3ccccc3)cc(=O)oc12 | 1% (inactive)
12 | Cc1cc(C)n(-c2ccc(N3CCOCC3)nn2)n1 | 0% (inactive)
13 | Cc1c(C)c2cc(Cl)c(O)c(CN3CCCCC3)c2oc1=O | 1% (inactive)
14 | O=C(COc1ccc(S(=O)(=O)N2CCCC2)cc1Cl)NC1CC1 | 8% (inactive)
15 | Cc1ccccc1CS(=O)(=O)CCC(=O)N1CCN(c2ccc(N3CCOCC3)nn2)CC1 | 9% (inactive)
16 | C/C(Cl)=C\Cn1c(Nc2ccc(C)cc2)nc2c1c(=O)n(C)c(=O)n2C | 3% (inactive)
17 | CCCCn1c(=O)[nH]c(=O)c2c1nc(-c1ccncc1)n2CCOC | 1% (inactive)
18 | O=C1c2ccccc2-c2nc3ncnn3c(-c3ccccc3)c21 | 0% (inactive)
19 | c1csc(-c2nc3nc4ccccc4nc3n2Cc2ccc3c(c2)OCO3)c1 | 0% (inactive)
20 | O=C(COC(=O)c1ccccc1Oc1ccccc1)NC1CCS(=O)(=O)C1 (stereo not given) | 0% (inactive)

Row | Compound | inhibition
21 | COC(=O)c1ccc(C2CC(=O)Nc3cc(OC)c(OC)c(OC)c32)cc1 (stereo not given) | 0% (inactive)
22 | CCCN(CCC)C(=O)C1CCN(c2cc(C)nc3c(-c4ccc(OC)c(OC)c4)c(C)nn23)CC1 | 0% (inactive)
23 | CCN(CC)C(=O)CSc1nnc(-c2cc(OC)cc(OC)c2)o1 | 0% (inactive)
24 | CCN(CC)c1ncc(C)c(=O)[nH]1 | 1% (inactive)
25 | c1nc(NCC2(N3CCOCC3)CCCCC2)c2ccsc2n1 | 0% (inactive)
26 | O=c1c2ccccc2c(/C=N/n2cnnc2)c(O)n1-c1ccccc1 | 2% (inactive)
27 | CCCC1C(C#N)=C(N)Oc2n[nH]c(C(C)(C)C)c21 (stereo not given) | 0% (inactive)
28 | CC(C)(S)[C@@H](N)C(=O)O | 4% (inactive)
29 | Cc1nc(-c2coc3cc(OCC(=O)O)ccc3c2=O)cs1 | 0% (inactive)
30 | Cc1c(NC(=O)C(C)Oc2ncnc3ccccc23)c(=O)n(-c2ccccc2)n1C (stereo not given) | 0% (inactive)
31 | CCS(=O)(=O)NCCc1cc2c(OC)ccc(OC)c2[nH]c1=O | 3% (inactive)
32 | N#Cc1cc2ccc(N3CCOCC3)cc2cc1C#N | 0% (inactive)
33 | CCCCCn1c(=O)[nH]c2cc(C(=O)NCCCN3CCCCC3)ccc2c1=O | 3% (inactive)
34 | Cc1ccc(S(=O)(=O)C2(C(=O)Nc3nccs3)CC2)cc1 | 0% (inactive)
35 | O=C(c1ccco1)N1CCN(C(=O)c2ccc(Cn3cc(Br)cn3)o2)CC1 | 4% (inactive)
36 | O=C(NCc1cccnc1)c1ccccc1Br | 7% (inactive)
37 | Cc1ccc(-n2c(N)c(C(N)=O)sc2=S)cc1 | 6% (inactive)
38 | CCC(CC)C(=O)Nc1cccc(C(=O)NCc2ccco2)c1 | 6% (inactive)
39 | Cc1ccc(-c2nc3ncccc3o2)cc1NC(=O)c1ccco1 | 0% (inactive)
40 | O=C(CSc1nnnn1C1CCCC1)NCc1ccc2c(c1)OCO2 | 0% (inactive)
